Here are results for six compounds from ChEMBL document CHEMBL1961873, “Compounds: GSK PKIS; Assays: Nanosyn kinase panel” (2012).

In experiment [1] the target is T1, Tyrosine-protein kinase ITK/TSK (Homo sapiens) (UniProt Q08881).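 Also: values are mean percent inhibition of ITK from the GSK PKIS screen.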
T1 sequence (whole entry): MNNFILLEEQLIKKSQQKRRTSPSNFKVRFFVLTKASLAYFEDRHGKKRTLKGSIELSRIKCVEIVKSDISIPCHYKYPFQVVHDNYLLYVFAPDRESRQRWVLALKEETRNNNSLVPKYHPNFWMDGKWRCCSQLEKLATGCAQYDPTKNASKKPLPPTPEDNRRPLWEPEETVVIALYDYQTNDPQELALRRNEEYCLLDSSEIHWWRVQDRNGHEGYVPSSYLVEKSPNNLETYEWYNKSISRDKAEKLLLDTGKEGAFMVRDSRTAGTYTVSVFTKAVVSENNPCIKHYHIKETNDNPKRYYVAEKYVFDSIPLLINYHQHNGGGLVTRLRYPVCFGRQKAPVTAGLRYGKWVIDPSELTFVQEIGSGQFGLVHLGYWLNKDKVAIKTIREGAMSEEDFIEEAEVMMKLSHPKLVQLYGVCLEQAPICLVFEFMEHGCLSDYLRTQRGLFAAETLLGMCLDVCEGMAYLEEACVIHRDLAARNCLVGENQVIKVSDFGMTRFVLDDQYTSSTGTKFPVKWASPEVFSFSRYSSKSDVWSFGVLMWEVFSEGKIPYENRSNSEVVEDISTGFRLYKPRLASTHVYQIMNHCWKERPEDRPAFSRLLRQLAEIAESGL
The settings on record: at 1 µM.

In experiment [2] the target is Tyrosine-protein kinase JAK1 (Homo sapiens) (UniProt P23458). The settings on record: at 0.1 µM.
For experiment [3] the target is unchanged. The following applies: at 1 µM.
Experiment [4] has as its target Tyrosine-protein kinase JAK2 (Homo sapiens) (UniProt O60674). The settings on record: at 0.1 µM.
The target is the same in experiment [5]. The following applies: at 1 µM.
For experiment [6], the target named is T2, Tyrosine-protein kinase JAK3 (Homo sapiens) (UniProt P52333).
T2 sequence (whole entry): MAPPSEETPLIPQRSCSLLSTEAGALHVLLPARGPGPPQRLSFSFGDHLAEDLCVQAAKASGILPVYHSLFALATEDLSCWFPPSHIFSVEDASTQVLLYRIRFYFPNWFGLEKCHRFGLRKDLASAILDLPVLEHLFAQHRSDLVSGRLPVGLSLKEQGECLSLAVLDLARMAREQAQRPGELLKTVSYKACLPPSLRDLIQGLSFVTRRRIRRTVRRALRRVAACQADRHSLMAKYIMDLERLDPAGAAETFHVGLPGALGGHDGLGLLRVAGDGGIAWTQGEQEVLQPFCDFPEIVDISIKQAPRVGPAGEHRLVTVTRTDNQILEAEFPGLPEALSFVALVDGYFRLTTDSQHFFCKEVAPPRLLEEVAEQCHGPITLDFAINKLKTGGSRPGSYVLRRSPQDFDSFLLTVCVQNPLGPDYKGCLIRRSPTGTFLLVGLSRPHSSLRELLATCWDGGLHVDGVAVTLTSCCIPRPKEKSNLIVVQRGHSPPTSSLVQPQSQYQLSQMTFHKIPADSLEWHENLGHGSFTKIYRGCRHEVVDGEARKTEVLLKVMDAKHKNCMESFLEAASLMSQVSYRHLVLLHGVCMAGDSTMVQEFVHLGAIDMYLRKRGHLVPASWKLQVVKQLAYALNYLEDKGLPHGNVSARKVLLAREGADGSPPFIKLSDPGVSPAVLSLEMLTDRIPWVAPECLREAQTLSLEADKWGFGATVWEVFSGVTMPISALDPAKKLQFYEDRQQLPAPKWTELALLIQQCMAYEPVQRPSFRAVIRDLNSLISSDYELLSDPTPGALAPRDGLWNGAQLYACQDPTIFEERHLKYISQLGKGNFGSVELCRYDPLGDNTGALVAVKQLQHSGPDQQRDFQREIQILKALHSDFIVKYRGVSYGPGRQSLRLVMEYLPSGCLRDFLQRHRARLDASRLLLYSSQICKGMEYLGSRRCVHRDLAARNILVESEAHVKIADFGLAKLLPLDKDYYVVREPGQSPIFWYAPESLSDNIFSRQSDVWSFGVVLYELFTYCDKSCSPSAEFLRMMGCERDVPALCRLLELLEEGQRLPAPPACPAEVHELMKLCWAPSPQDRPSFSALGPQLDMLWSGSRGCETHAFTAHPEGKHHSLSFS
The settings on record: at 0.1 µM.

Experiment [7] has as its target T2, Tyrosine-protein kinase JAK3 (Homo sapiens). The settings on record: at 1 µM.
Experiment [8] has as its target Vascular endothelial growth factor receptor 2 (Homo sapiens) (UniProt P35968). The following applies: at 0.1 µM.
Experiment [9] has the same target. The settings on record: at 1 µM.
The target of experiment [10] is Mast/stem cell growth factor receptor Kit (Homo sapiens) (UniProt P10721). The following applies: at 0.1 µM.
For experiment [11] the target is unchanged. The settings on record: at 1 µM.
The subject of experiment [12] is Mast/stem cell growth factor receptor Kit (Homo sapiens), P10721 [D816V]. The following applies: at 0.1 µM.
Experiment [13] has the same test system. The following applies: at 1 µM.
The subject of experiment [14] is Mast/stem cell growth factor receptor Kit (Homo sapiens), P10721 [T670I]. The following applies: at 0.1 µM.
For experiment [15] the test system is unchanged. The following applies: at 1 µM.
For experiment [16], the system named is Mast/stem cell growth factor receptor Kit (Homo sapiens), P10721 [V560G]. The settings on record: at 0.1 µM.
Experiment [17] shares this test system. The following applies: at 1 µM.
For experiment [18], the target named is Tyrosine-protein kinase Lck (Homo sapiens) (UniProt P06239). The settings on record: at 0.1 µM.
The target is the same in experiment [19]. The following applies: at 1 µM.
In experiment [20] the target is Leukocyte tyrosine kinase receptor (Homo sapiens) (UniProt P29376). The following applies: at 0.1 µM.
Leukocyte tyrosine kinase receptor (Homo sapiens), sequence (P29376 whole entry): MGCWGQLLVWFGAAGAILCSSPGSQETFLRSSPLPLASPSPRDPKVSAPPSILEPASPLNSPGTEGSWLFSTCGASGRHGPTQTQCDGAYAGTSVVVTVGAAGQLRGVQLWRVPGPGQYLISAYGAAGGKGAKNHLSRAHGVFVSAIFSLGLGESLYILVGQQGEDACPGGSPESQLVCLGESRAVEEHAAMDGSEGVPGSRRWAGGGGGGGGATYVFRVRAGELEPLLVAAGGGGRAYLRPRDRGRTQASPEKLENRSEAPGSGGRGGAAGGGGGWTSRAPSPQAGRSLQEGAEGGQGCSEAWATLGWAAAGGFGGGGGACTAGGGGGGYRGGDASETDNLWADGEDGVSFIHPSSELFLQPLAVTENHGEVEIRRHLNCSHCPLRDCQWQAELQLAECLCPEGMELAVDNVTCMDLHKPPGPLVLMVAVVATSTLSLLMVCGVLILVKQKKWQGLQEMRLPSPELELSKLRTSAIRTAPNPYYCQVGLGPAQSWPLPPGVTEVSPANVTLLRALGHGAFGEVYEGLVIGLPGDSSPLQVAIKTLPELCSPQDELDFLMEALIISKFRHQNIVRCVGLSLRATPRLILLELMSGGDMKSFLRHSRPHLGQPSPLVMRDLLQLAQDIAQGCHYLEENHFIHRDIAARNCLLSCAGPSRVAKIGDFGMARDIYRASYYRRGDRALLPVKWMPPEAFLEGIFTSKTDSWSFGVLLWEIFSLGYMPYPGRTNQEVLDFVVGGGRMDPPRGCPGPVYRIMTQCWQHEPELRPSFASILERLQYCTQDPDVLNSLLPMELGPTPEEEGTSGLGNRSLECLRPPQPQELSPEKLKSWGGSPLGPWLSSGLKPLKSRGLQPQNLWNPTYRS

Mast/stem cell growth factor receptor Kit (Homo sapiens), sequence (P10721 whole entry): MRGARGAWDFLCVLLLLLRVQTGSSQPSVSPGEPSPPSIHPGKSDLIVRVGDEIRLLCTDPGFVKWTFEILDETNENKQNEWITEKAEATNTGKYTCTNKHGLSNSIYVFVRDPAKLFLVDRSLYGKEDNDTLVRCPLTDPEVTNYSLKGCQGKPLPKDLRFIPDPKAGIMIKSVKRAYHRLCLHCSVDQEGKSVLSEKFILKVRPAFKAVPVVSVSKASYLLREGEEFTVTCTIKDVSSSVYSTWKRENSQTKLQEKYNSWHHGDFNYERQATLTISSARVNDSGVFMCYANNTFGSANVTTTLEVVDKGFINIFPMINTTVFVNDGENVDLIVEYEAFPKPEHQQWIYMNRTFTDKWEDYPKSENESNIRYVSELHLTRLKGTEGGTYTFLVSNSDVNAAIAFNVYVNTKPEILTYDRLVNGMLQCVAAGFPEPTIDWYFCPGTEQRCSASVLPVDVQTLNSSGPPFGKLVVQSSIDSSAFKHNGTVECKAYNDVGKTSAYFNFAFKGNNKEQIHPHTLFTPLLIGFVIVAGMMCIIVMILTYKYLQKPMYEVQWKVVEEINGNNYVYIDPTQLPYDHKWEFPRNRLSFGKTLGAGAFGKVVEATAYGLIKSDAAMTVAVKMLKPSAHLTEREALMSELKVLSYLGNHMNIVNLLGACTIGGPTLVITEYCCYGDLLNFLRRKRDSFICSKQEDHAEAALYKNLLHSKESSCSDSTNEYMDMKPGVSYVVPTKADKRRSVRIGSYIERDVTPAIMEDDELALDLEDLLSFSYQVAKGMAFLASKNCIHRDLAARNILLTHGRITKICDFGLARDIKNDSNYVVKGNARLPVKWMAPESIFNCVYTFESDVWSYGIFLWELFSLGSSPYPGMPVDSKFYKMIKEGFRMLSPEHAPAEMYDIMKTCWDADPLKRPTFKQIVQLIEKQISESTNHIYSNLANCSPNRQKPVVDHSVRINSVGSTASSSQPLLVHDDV
Mast/stem cell growth factor receptor Kit (Homo sapiens), P10721 [T670I], sequence (P10721 whole entry T670I): as the sequence (P10721 whole entry) above, with T670I counted along it
Vascular endothelial growth factor receptor 2 (Homo sapiens), sequence (P35968 whole entry): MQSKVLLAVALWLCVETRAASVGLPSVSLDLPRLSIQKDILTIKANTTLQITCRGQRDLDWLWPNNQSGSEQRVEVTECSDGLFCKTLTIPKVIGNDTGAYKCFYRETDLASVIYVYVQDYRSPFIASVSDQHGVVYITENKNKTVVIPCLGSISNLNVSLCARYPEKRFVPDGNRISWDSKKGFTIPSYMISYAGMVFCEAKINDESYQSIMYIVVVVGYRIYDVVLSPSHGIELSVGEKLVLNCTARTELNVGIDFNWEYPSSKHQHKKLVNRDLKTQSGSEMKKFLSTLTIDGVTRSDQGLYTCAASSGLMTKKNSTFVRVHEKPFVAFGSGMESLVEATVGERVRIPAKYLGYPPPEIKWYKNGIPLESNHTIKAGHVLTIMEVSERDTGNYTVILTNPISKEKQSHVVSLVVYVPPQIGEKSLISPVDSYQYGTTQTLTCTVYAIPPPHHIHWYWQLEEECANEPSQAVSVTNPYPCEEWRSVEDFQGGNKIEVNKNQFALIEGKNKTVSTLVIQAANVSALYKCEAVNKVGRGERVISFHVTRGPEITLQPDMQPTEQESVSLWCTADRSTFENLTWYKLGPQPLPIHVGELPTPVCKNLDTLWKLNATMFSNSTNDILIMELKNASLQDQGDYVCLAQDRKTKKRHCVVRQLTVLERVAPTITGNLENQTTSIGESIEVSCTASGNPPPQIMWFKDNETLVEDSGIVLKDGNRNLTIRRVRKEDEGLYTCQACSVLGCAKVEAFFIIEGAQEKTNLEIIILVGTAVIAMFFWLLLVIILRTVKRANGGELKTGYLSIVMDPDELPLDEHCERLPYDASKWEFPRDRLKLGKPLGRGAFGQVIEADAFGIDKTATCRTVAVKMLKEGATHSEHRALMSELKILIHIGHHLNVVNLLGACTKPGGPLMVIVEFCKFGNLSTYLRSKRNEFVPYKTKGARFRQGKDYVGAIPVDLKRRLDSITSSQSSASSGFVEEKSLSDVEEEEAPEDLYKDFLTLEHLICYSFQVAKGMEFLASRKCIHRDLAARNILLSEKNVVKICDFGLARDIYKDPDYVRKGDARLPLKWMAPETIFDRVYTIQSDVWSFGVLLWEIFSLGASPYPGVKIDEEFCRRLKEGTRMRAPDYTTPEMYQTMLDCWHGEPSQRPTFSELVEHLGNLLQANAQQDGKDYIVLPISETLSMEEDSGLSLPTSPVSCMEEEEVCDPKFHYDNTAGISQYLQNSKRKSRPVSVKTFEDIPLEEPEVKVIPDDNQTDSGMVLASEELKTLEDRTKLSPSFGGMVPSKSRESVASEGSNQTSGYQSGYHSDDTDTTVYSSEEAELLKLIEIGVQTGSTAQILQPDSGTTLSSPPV
Mast/stem cell growth factor receptor Kit (Homo sapiens), P10721 [V560G], sequence (P10721 whole entry V560G): as the sequence (P10721 whole entry) above, with V560G counted along it
Tyrosine-protein kinase JAK1 (Homo sapiens), sequence (P23458 whole entry): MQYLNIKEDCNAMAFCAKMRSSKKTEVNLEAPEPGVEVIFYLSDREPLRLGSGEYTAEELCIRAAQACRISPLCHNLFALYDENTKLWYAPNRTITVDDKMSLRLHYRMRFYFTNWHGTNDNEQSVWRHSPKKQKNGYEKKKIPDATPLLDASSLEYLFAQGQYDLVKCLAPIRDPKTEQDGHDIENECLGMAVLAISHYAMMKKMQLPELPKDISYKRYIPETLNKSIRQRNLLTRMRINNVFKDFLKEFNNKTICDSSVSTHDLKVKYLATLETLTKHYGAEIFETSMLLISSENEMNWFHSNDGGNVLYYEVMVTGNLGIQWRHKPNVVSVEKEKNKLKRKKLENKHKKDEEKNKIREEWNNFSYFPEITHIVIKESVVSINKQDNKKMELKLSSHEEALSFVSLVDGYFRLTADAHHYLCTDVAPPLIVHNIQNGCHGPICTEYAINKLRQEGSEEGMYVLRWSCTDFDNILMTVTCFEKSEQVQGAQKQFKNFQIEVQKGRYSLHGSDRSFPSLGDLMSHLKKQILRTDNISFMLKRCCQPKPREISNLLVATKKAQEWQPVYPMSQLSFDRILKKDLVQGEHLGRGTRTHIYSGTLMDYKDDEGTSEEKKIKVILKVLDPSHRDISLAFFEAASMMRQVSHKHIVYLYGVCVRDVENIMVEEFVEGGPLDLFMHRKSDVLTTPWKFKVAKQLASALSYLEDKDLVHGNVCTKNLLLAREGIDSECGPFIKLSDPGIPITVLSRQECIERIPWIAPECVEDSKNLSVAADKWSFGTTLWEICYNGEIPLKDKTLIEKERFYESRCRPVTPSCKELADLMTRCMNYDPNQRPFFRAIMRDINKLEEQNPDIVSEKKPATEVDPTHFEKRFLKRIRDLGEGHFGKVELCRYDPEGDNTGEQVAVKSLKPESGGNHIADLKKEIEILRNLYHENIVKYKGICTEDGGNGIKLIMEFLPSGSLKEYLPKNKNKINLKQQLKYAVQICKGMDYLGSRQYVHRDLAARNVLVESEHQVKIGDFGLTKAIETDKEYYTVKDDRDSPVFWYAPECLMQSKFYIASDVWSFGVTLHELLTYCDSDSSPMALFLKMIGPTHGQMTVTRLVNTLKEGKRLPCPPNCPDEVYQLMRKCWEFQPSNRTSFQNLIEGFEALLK
Tyrosine-protein kinase Lck (Homo sapiens), sequence (P06239 2-509 limits assumed): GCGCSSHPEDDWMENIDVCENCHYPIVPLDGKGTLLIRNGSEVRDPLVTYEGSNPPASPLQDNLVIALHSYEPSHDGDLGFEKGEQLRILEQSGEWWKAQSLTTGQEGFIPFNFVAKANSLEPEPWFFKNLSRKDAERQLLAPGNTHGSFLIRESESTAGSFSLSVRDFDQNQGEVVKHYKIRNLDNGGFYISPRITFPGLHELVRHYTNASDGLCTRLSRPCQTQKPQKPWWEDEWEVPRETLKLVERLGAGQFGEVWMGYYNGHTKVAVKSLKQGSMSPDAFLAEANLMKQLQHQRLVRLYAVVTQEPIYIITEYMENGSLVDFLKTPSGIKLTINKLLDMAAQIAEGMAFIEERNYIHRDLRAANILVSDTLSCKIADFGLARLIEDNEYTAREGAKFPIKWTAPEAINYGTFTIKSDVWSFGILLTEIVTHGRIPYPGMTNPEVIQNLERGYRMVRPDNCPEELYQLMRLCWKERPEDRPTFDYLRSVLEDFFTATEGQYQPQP
Mast/stem cell growth factor receptor Kit (Homo sapiens), P10721 [D816V], sequence (P10721 whole entry D816V): as the sequence (P10721 whole entry) above, with D816V counted along it

For the compound `CCN(CC)Cc1ccc(Nc2nccc(-c3cnn4ncccc34)n2)cc1`, the inhibition in [1] is -0.21%; in experiment [2], 4.71%; in experiment [3] it was 4.83%; in experiment [4], 6.24%; in experiment [5], 20.9%; in experiment [6], -3.13%. Besides, the inhibition was 14.2% in experiment [7]; 7.19% in experiment [8]; 39.1% in experiment [9]; 64.8% in experiment [10]; 93.1% in [11]; 1.8% in experiment [12]. Moreover, the inhibition amounted to 4.13% in experiment [13]; 19.4% in [14]; 80.9% in [15]; 8.63% in [16]; 61.5% in [17]; 1.35% in experiment [18]. The inhibition in [19] was found to be 15.3%; in [20], 4.48%.

On to `CN(c1ccc(NC(=O)Nc2c(Cl)cccc2Cl)cc1)c1ccnc(Nc2cccc(CS(C)(=O)=O)c2)n1`, for which the inhibition came out at 71.1% in experiment [1]; 8.34% in experiment [2]; 19.7% in [3]; 2.35% in experiment [4]; 20.7% in experiment [5]; 0.53% in [6]. Also, the inhibition in [7] is 2.77%; in experiment [8] it was 24.6%; in [9], 56.3%; in experiment [10], 88.5%; in [11], 95.9%; in experiment [12], -0.59%. The inhibition in experiment [13] worked out at 2.33%; in [14], 12.3%; in experiment [15], 35.9%; in [16], 71.3%; in experiment [17], 81.5%; in experiment [18] it was 45.5%. Besides, the inhibition stood at 61.2% in experiment [19] and 0.54% in experiment [20].

For `NC(=O)c1ccc(Oc2nccc(-c3c(-c4ccc(F)cc4)ncn3C3CCNCC3)n2)cc1`, the inhibition is 2.32% in [1]; 3.88% in experiment [2]; 0.7% in [3]; 2.78% in experiment [4]; 3.18% in experiment [5]; -0.36% in experiment [6]. For the same compound, the inhibition in experiment [7] was -0.92%; in experiment [8], 4.96%; in experiment [9] it was 9.7%; in experiment [10] it was 7.24%; in experiment [11], 6.05%; in experiment [12] it was 4.42%. Moreover, the inhibition is 4.25% in experiment [13]; 1.23% in experiment [14]; 1.77% in experiment [15]; -1.86% in [16]; 0.03% in experiment [17]; 5.07% in [18]. Moreover, the inhibition in experiment [19] is 4.88%; in experiment [20] it was 4.02%.

As to `COc1cc(C)c(N(C)C(=O)CN(C)C)cc1Nc1nc(Nc2cccc(F)c2C(N)=O)c2cc[nH]c2n1`, the inhibition in [1] was -1.94%; in [2] it was 3.43%; in experiment [3], -5.28%; in experiment [4], 0.96%; in experiment [5], 1.71%; in experiment [6] it was -3.43%. In addition, the inhibition in [7] was -3.47%; in [8] it was 1.87%; in experiment [9], 1.78%; in experiment [10], 0.03%; in experiment [11], -0.73%; in [12], -0.92%. Moreover, the inhibition in experiment [13] is 0.99%; in experiment [14], -0.51%; in experiment [15] it was -1.63%; in [16], -1.08%; in [17], -3.38%; in experiment [18], -3.07%. Besides, the inhibition in [19] was -1.56%; in experiment [20] it was 11.7%.

For `c1ccc(-c2n[nH]cc2-c2ccnc(-c3ccc(OCCN4CCOCC4)cc3)c2)nc1`, the inhibition in [1] was 3.99%; in [2], 6.98%; in experiment [3], 4.5%; in [4] it was 0.47%; in experiment [5], -0.22%; in [6] it was 6.96%. Besides, the inhibition was 5.88% in experiment [7]; 13.7% in experiment [8]; 60.8% in experiment [9]; 0.56% in experiment [10]; 2.31% in experiment [11]; -0.77% in experiment [12]. The inhibition in experiment [13] was 8.41%; in experiment [14] it was -3%; in [15] it was -2.32%; in [16], 7.8%; in experiment [17], 10.4%; in [18] it was 1.7%. Further, the inhibition in [19] was 9.5%; in experiment [20] it was -0.05%.

In the case of `Cc1ccc(C(=O)NC(C)C)cc1-c1ccc(C(=O)NCC2CC2)cc1`, the inhibition in experiment [1] is -0.47%; in experiment [2] it was -3.33%; in experiment [3] it was -1.59%; in experiment [4], -1.52%; in experiment [5], -1.28%; in experiment [6], 0.73%. In addition, the inhibition in experiment [7] was 1.51%; in experiment [8], -1.43%; in [9], 0.78%; in experiment [10] it was -2.99%; in [11] it was -4.83%; in experiment [12], 14.1%. Moreover, the inhibition in experiment [13] is -0.69%; in experiment [14], -3.01%; in [15] it was -1.47%; in experiment [16], 1.17%; in experiment [17] it was 1.03%; in [18], -1.32%. Besides, the inhibition was 0.84% in experiment [19] and -1.19% in experiment [20].

As usually defined, the inhibition is the change of the read-out against control, counted positive when it falls.
